Screening data as filed in PubChem BioAssay.
Tau FP inhib: qHTS for Inhibitors of Tau Fibril Formation, Fluorescence Polarization. 280,000 tested, 0.39% active. Potency, µM (highest dose often 57.7 µM), inactives show at the highest dose activity, negative = inhibition, hits mostly inhibitors. K18 P301L tau heparin fibrillization, Alexa594 FP, 6 h. Microtubule-associated protein tau (Homo sapiens), P10636; further: potency means the concentration at half of the fitted maximal effect; nearly all actives have a fitted effect of over 55% in size
Target sequence (P10636 561-689 P618L limits assumed): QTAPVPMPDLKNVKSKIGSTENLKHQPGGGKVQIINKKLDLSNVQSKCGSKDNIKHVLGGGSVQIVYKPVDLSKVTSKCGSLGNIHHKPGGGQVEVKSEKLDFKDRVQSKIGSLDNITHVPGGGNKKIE
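Steps: dispense K18 P301L tau (15 uM plus 0.24 uM Alexa 594 tracer, final) in pH 7 sodium acetate; add compound; add heparin (20 uM final); incubate 6 hr, 37 C; add ThT (30 uM final); after 1 hr ambient, read FP.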
Tau fibril ThT: qHTS for Inhibitors of Tau Fibril Formation, Thioflavin T Binding; AID 1460, 2008; 270,000 tested, 2.1% active; recombinant tau K18 P301L, heparin-induced fibrillization, ThT fluorescence; Microtubule-associated protein tau (Homo sapiens), P10636; Potency, µM (top dose mostly 57.4 µM), for the others: top-dose activity, negative = inhibition, most hits filed as inhibitors; further: potency means the concentration at half of the fitted maximal effect; nearly all actives have a fitted effect of over 55% in size
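ThT emission at 510 nm, taken 1 hr after adding 30 uM dye, quantifies aggregates formed when 20 uM heparin acts on human tau K18 P301L for 6 hr at 37 C.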
Coupling enz: qHTS Assay for Inhibitors of Fructose-1,6-bisphosphate Aldolase from Giardia Lamblia: Coupling assay counterscreen; activity change, negative = inhibition, % at 58.2 µM, hits read low; coupling enzyme system counterscreen, AmpLite Red fluorescence; 290,000 tested, 0.67% active; in the data active means activity change below about -30%
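First, compound is pin-transferred into glyceraldehyde-3-phosphate coupling-enzyme reagent at 57.5 uM final and held 10 min at RT. Next, substrate, coupling system and AmpLite Red are added. After 20 min RT, fluorescence (525/598 nm) is read.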
USP1 inh: Inhibitors of USP1/UAF1: Primary Screen | 390,000 tested, 0.23% active | Ubiquitin carboxyl-terminal hydrolase 1 (Homo sapiens), O94782 | AID 743255, 2014 | Potency, µM (doses to about 57.1 µM), for the others: top-dose activity change, negative = inhibition, actives largely listed as inhibitors | recombinant USP1/UAF1, Ub-Rhodamine cleavage fluorescence; further: potency means the concentration at half of the fitted maximal effect; nearly all actives have a fitted effect of over 60% in size
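USP1/UAF1 complex at 1 nM was preincubated with compound for 15 min at room temperature, then Ub-Rho substrate (150nM final) was added. Fluorescence (480/540 nm) was read kinetically, 6 reads every 60 seconds.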
Tau fluor cs: Counterscreen qHTS for Inhibitors of Tau Fibril Formation, Fluorescence Polarization; tau K18 P301L (four-repeat tau fragment) Alexa594 fluorescence, heparin fibrillization; Potency, µM (titrated, usually from 57.7 µM), for inactives: at the top dose activity change, negative = decrease; 280,000 tested, 0.93% active; AID 1463, 2008; further: potency means the concentration at half of the fitted maximal effect; nearly all actives have a fitted effect of over 55% in size
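Human K18 P301L tau (15 uM unlabeled plus 0.24 uM Alexa 594-labeled, final) in 100 mM sodium acetate pH 7 was mixed with compound and 20 uM heparin and incubated 6 hr at 37 C.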
Active calls of the source: *; ? = inconclusive; . = no result shown; ! = a repeat was not active; [ ] = remark or other dose. Compounds with a hit are over-represented: about 2.3% of the library has one in this group of screens. Unless noted, the call rests on the fitted dose curve; in most records, active means well fitted curve in the direction sought with a large enough effect; inconclusive means small, poorly fitted or top-dose-only effect, or another doubt; inactive means no such curve, though single readings can be large; an effect the other way counts as inactive or inconclusive. On the % scale 0 is the no-effect control and ±100 the full control effect.

SMILES | Tau FP inhib | Tau fibril ThT | Coupling enz | USP1 inh | Tau fluor cs
COc1ccc(CN2C(=O)CC(=O)NC2=O)cc1 | ? | 25µM* | 7 | -12% | -14%
CN1C(=O)/C(=C\c2ccc(N3CCCCC3)o2)C(=O)NC1=S | -11% | ? | 1 | -26% | -8%
CCCCCCCCCCCCCC(=O)O[C@@H]1[C@@H](C)[C@@]2(O)[C@H](C=C(CO)C[C@]3(O)C(=O)C(C)=C[C@@H]23)[C@@H]2C(C)(C)C12OC(C)=O (some centres undefined) | 0% | ? | . | . | -8%
COc1cc2c(cc1O)C(CCc1ccc(Cl)cc1)N(C)CC2 (centres undefined) | 6% | -7% | 2 | . | -5%
Nc1c(C(=O)NCC2CCCO2)c2nc3ccccc3nc2n1Cc1ccco1 (centres undefined) | ? | ? | -1 | -27% | ?
CCCCCCCCCCCCCCC[C@@H](O)[C@@H](N)COP(=O)(O)O | 3% | 1% | 2 | . | 2%
CN(N=O)c1cc(O)ccc1O | ? | 11µM* | . | . | ?
CC(=O)C1CCC2C3CCC4CC(C)(O)CCC4(C)C3CCC12C (centres undefined) | . | . | 1 | . | .
CN1C(=O)/C(=C/c2ccc(N3CCCCCC3)o2)C(=O)NC1=S | -2% | 14µM* | 2 | ? | -12%
O=C1NC(=O)N(Cc2ccccc2)C(=O)/C1=C/N1CCCc2ccccc21 | ? | 10µM* | 0 | -10% | -24%
CCCCN1C(=O)NC(=O)/C(=C/c2cnc(SC)nc2)C1=O | -13% | ? | 7 | -6% | -18%
Cc1ccc(NC(=O)Cn2c(=O)oc3cc(S(=O)(=O)N4CCCCCC4)ccc32)cc1Cl | ? | 6% | . | -6% | -10%
CC1=C2C(=CO[C@H](C)[C@H]2C)C(=O)C(C(=O)O)=C1O | -5% | ? | -30 | . | -27%
CN1C(=O)/C(=C/C=C/c2ccco2)C(=O)NC1=S | ? | . | -5 | ? | ?
CC1(C)N(O)C(c2ccc(C(=O)O)cc2)=[N+]([O-])C1(C)C | -16% | ? | -51* | . | -11%
O=C(Nc1ccc2nc(SCC(=O)N3CCCc4ccccc43)sc2c1)c1cccc(F)c1 | ? | 1% | . | -14% | ?
COc1ccc(CCn2c(NN=C3CCCCC3)nc3c2c(=O)[nH]c(=O)n3C)cc1 | ? | 28µM* | -26 | -24% | ?
CN1C(=O)NC(=O)/C(=C\C=C\c2ccccc2[N+](=O)[O-])C1=O | ? | 25µM* | -1 | -4% | -22%
Nc1c(C(=O)NC2CCCC2)c2nc3ccccc3nc2n1CC1CCCO1 (centres undefined) | -9% | -16% | -46* | 28µM* | -19%
C=CC(C)(C)c1c2c(c(O)c3c(=O)c4ccc(O)c(O)c4oc13)C=CC(C)(C)O2 | ? | ? | -7 | . | 16µM*[quencher]
COc1ccc(Cn2c(N)c(C(=O)NCc3ccco3)c3nc4ccccc4nc32)cc1OC | ? | 14µM* | -9 | ? | ?
Cc1ccc2c(c1)C1(CCN(CCc3nc(-c4ccccc4)oc3C)CC1)OC(=O)N2 | . | . | 0 | . | .
CCOc1cncc(/C=C/CCNC)c1 | . | . | 3 | . | .
CN1CC[C@@]2(C)c3cc(O)ccc3N(C)C2O1 (some centres undefined) | . | . | -72* | . | .
COc1ccc(-c2nc3ccccc3c(=O)n2-c2ccc(OC)cc2)cc1 | -1% | -11% | 6 | -14% | -9%
COc1cc(O)c(C(=O)O)c(-c2cc(O)c(O)cc2C)c1 | ? | 25µM* | 3 | -20% | ?
